Compound activity as filed in PubChem.
Most compounds without a hit are left out; they make up all but 3.2% or so of the library.
H9c2 protect: cardioprotection against H2O2-induced cell death, primary screen, uHTS, H9c2 cells, ATPLite luminescence; H9c2 cardiomyocytes, H2O2 injury protection, 2 h; actives 0.63% (n = 360,000); protection from H2O2 cell death, % at 20 µM;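 active = compounds giving at least 50% protection of heart cells from peroxide-induced death in the single-dose screen, raw or plate-pattern-corrected value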;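 also: 0% = DMSO wells with peroxide and 100% = DMSO wells without peroxide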
CRFR2-BP ag: agonists of CRF-BP/CRF-R2 complex, primary screen, cell-based, HEK293, calcium dye fluorescence, uHTS; AID 588473, 2011; CRF-binding protein / CRF receptor 2 complex (human); calcium dye fluorescence (FLIPR); percent of saturating CRF peptide response; actives 0.46% (n = 350,000); activation, % at 13.2 µM;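 active = activation of at least 50%, plus an integration ratio under a set limit after plate pattern correction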;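 also: plate controls were neutral control wells without compound for no effect and CRF at EC100 for full effect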
aDG glyco up: activators of alpha-DG glycosylation, primary screen, uHTS, Pro5-aDG cells, AlphaScreen | alpha-DG glycosylation AlphaScreen (IIH6); 0% Pro5, 100% B10-LARGE cell signal | activation, % at 10 µM | actives 0.22% (n = 360,000) | AID 624168, 2012;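 active = activation of at least 8% versus controls, or a plate z-score of at least 8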;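 also: Pro5 are CHO cells carrying HIG-tagged alpha-DG that lacks glycosylation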
FAS TE block: FAS thioesterase domain inhibitors, primary screen, biochemical, fluorescence intensity, uHTS | Fatty acid synthase (Homo sapiens), P49327 | recombinant FAS-TE, OMFH fluorogenic substrate, fluorescence endpoint | inhibition, % at 15 µM | actives 0.67% (n = 360,000) | AID 602261, 2012;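 active = compounds whose normalised, plate-corrected inhibition of enzyme fluorescence in the single-dose primary screen is 50% or more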;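 also: 0% = DMSO with enzyme and 100% = substrate without enzyme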
CRFBP-R2 block: antagonists of CRF-BP/CRF-R2 complex, primary screen, cell-based, HEK293, calcium dye fluorescence, uHTS | CRF-induced calcium fluorescence | inhibition, % at 11.8 µM | actives 0.59% (n = 350,000);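 active = inhibition of the ligand-induced calcium signal above about 50% at the single tested concentration, limit read from the data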
PfGluPho inh: PfG6PD enzyme inhibitors, primary screen, biochemical, fluorescence intensity, uHTS. inhibition, % at 20 µM. actives 0.78% (n = 350,000). PfGluPho enzyme, NADPH resazurin-diaphorase fluorescence;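 active = inhibition reaching at least a set limit at 20 µM in the primary screen, cut at about 59% in these data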;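 also: 0% = DMSO wells with substrate and 100% = DMSO wells lacking glucose-6-phosphate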
* marks the source's active call; other numbers are inactive results; i = inactive; nt = no result given.

SMILES | H9c2 protect | CRFR2-BP ag | aDG glyco up | FAS TE block | CRFBP-R2 block | PfGluPho inh
O=C(NCCc1ccccc1)c1ccc([N+](=O)[O-])cc1 | -9 | -5 | 0 | 16 | 27 | -5
O=c1nc(N/N=C/C=C/c2ccccc2)cn[nH]1 | -5 | 1 | 0 | -4 | 98* | 1
CC(C)CSc1nnc2[nH]c(=O)cc(N)n12 | -6 | 1 | 0 | -7 | 96* | -19
Cc1cc(N2CCN(S(=O)(=O)c3ccc(Cl)cc3)CC2)c2ccccc2n1 | -19 | 0 | 2 | 26 | 62* | 9
Cc1ccc2c(c1)N(Cc1cccc(Cl)c1)C(=O)c1cccnc1O2 | 24 | 0 | 0 | 15 | 11 | -27
Cc1ccc(C)c(-c2cc(C(=O)N/N=C/c3cccnc3)c3ccccc3n2)c1 | 56* | 5 | 0 | 3 | -29 | 3
CCc1nc(Nc2ccccc2F)c2oc3ccccc3c2n1 | -5 | -6 | 0 | 5 | -9 | 6
COCCNC(=S)N1CCc2cc(OC)c(OC)cc2C1COc1ccc(F)cc1 (stereo unspecified) | 22 | 0 | 0 | 19 | 21 | 9
CC(C)OC(=O)c1ccc(NC(=O)c2ccccc2)cc1 | -1 | 9 | 0 | 6 | -63 | 8
COc1ccc(C(CC(=O)c2ccc(C)cc2)Sc2ccccc2N)cc1 (stereo unspecified) | -14 | -1 | 0 | 16 | -3 | 30
COc1ccc([N+](=O)[O-])cc1N(CC(=O)NCC1CCCO1)S(C)(=O)=O (stereo unspecified) | -1 | -2 | 0 | -18 | 14 | 0
O=c1c(O)c(-c2cccs2)oc2ccc(Cl)cc12 | 74* | 267* | 0 | -8 | -254 | -29
COc1ccc2ccccc2c1CNCCCN1CCOCC1 | 8 | -2 | 0 | -6 | 67* | 15
COc1ccc(Nc2nc(-c3cccs3)nc3ccccc23)cc1S(=O)(=O)N1CCOCC1 | 67* | 1 | 0 | 42 | -13 | 31
Fc1cccc(F)c1/C=C/c1ccc2ccccc2n1 | -19 | -1 | 0 | 17 | 9 | 16
CN(CC(=O)Nc1ccc(F)cc1)C(=O)CCc1nc2ccccc2c(=O)[nH]1 | 60* | 5 | 0 | -7 | 14 | -2
COCCCNc1c2c3c(cccc3[nH]c1=O)C(=O)c1ccccc1-2 | 6 | 204* | 0 | -123 | -192 | -36
COc1ccc(NC(=O)CN(C)C(=O)C2(c3ccccc3)CCCC2)cc1 | 10 | 1 | 0 | 1 | -15 | 7
O=C(c1ccncc1)N1CCN(C(=O)c2ccco2)CC1 | -3 | 0 | 0 | -4 | 16 | -5
CC1(C)CC(NCCN2CCN(C3=CC(=C(C#N)C#N)CC(C)(C)C3)CC2)=CC(=C(C#N)C#N)C1 | 56* | -1 | 0 | 48 | -5 | -14
CN1CCN(c2nc(-c3ccccc3O)nc3ccccc23)CC1 | 25 | 0 | 0 | 2 | -18 | 2
CCOC(=O)c1c(-c2ccc(OC)c(OC)c2)csc1NC(=O)C1CCCO1 (stereo unspecified) | 6 | -6 | 0 | 1 | 60* | -6
Oc1ccc(C[C@H]2CNC(=S)N2CC2CCCN2C[C@H](Cc2ccc(O)cc2)N2C[C@H](Cc3ccccc3)N(CC3CCCCCC3)C2=S)cc1 (stereo partly specified) | -4 | -1 | 0 | -85 | 15 | 1
COC(=O)Cc1n[nH]c(=O)c2ccccc12 | 59* | 0 | 0 | -4 | -7 | 0
COC(=O)[C@@]12C[C@@H](CC(=O)NCc3ccc(C)o3)C(=O)N(Cc3ccccc3)C1=CCC(C)(C)C2 | nt | nt | 0 | nt | nt | nt
SMILES | H9c2 protect | CRFR2-BP ag | aDG glyco up | FAS TE block | CRFBP-R2 block | PfGluPho inh
COc1ccc(C(C)=O)cc1CSc1nnc2c(Cl)cc(Cl)cn12 | 8 | -4 | 0 | -14 | 55* | 4
N#Cc1ccc(CSC2=NCCN2)cc1 | -4 | -1 | 0 | -5 | 104* | -3
O=C1CC(=O)Nc2cc(S(=O)(=O)Nc3cccc(C(F)(F)F)c3)ccc2N1 | 7 | 1 | 0 | -2 | 15 | -6
CCOc1cc(S(=O)(=O)n2cc(-c3ccc(F)cc3)c(N)n2)cc(OCC)c1OCC | -9 | 1 | 1 | 20 | 3 | 35
C=C(C)Cn1c2ccc(NC(=O)NCCc3ccccc3)cc2c(=O)n1C | -1 | nt | 0 | -4 | nt | nt
CC(Oc1cccc(Cl)c1)C(=O)Nc1nc(-c2ccccn2)cs1 (stereo unspecified) | 50* | -2 | 3 | 7 | -1 | 20
CCN1CCN(C(=S)c2ccc(Cl)cc2)CC1 | -8 | 1 | 0 | -4 | -10 | 81*
COc1ccc(N(CC(=O)NN=C2CCCC2)S(=O)(=O)c2ccccc2)cc1Cl | 1 | 80* | 0 | -8 | -100 | -15
CCOc1ccc(Nc2ccnc3cc(Cl)ccc23)cc1 | -12 | 0 | 1 | 2 | -2 | 19
CCCCN1CC(COCc2ccccc2)Oc2cccc(OCCN3C(=O)[C@@H]4[C@H](C3=O)C3C=C[C@H]4C3)c2S1(=O)=O (stereo partly specified) | 71* | 172* | 0 | 21 | -178 | 35
N#C/C(=C\c1ccc(-c2ccc(C(=O)O)cc2)o1)c1nc2ccccc2[nH]1 | 16 | 141* | 0 | 30 | -237 | -9
O=c1[nH]c(N2CCOCC2)cc2ccccc12 | 56* | -2 | 0 | 5 | -1 | -2
CCCCOc1ccc(C(=O)N/C(=C\c2ccc(OC)cc2)C(=O)OCc2ccco2)cc1 | 57* | 3 | 0 | 17 | -6 | 9
O=C(N/N=C/c1ccsc1)c1cc(-c2ccncc2)nc2ccccc12 | 2 | -1 | 0 | -4 | 11 | 2
Cc1[nH]n(C2=NCCS2)c(=O)c1N=Nc1cccc(C(F)(F)F)c1 | 62* | 42 | 5 | 11 | -18 | -39
Cc1cccc(N(CC(=O)NC2CCCC2)C(=O)c2nsc(Cl)c2Cl)c1C | 6 | -11 | 0 | 9 | -5 | -20
CCCCCCCCCCCCCC(=O)NO | 78* | -5 | 0 | -139 | -22 | -38
